Assay results taken from the supplement of paper PMC6089552.
The whole screen tested about 3,200 compounds, of which about 300 (9.4%) showed activity. This is one part of a sample in which actives are shown more often than they occur.

Test system: A673/TR/shEF
Experiment: cell viability (LOESS-normalised, relative to median of negative controls) (log2 ratio); higher = more viable cells (less compound effect), active = hit call of the paper (over 3 MAD below the median)
Settings: treatment time: 72 h
Summary of the method: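 Doxycycline, present or absent from 24 h before compounds, was used to induce EWS-FLI1 shRNA knockdown in A673/TR/shEF Ewing sarcoma cells at 1,500 per well in 384-well plates. Cells then received library compounds at two or more concentrations, or DMSO controls, for three days. Viability was measured by CellTiter-Glo luminescence on an Envision reader, and per-plate LOESS correction, division by the negative-control median and log2 transformation followed.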

[1] = 0.25 µM, library screen: screen1, EWS-FLI1 expression: high (no doxycycline)
[2] = 0.25 µM, library screen: screen1, EWS-FLI1 expression: low (doxycycline-induced shRNA knockdown)
[3] = 2.5 µM, library screen: screen1, EWS-FLI1 expression: high (no doxycycline)
[4] = 2.5 µM, library screen: screen1, EWS-FLI1 expression: low (doxycycline-induced shRNA knockdown)
[5] = 0.25 µM, library screen: screen2, EWS-FLI1 expression: high (no doxycycline)
[6] = 0.25 µM, library screen: screen2, EWS-FLI1 expression: low (doxycycline-induced shRNA knockdown)
[7] = 2.5 µM, library screen: screen2, EWS-FLI1 expression: high (no doxycycline)
[8] = 2.5 µM, library screen: screen2, EWS-FLI1 expression: low (doxycycline-induced shRNA knockdown)

Measured: cell viability (log2)

COc1nc(NC(C)C)nc(NC(C)C)n1
inactive: [1] -0.00161 | [2] 0.0381 | [3] 0.104 | [4] 0.186

COC(=O)/C=C(\C)OP(=O)(OC)OC
inactive: [1] -0.00893 | [2] -0.0133 | [3] 0.034 | [4] 0.0603

CCC(C)C(OC(C)=O)C(=O)O[C@H]1[C@H](O)C2[C@@]3(C)C=CC(=O)C(C)(C)C3C[C@@H](OC(=O)C(O)C(C)C)[C@@]2(C)[C@@]23O[C@@H]2C[C@@H](c2ccoc2)[C@]13C (stereo partly drawn)
inactive: [1] 0.0564 | [2] 0.0957 | [3] 0.0934 | [4] 0.141

CN(C)[C@@H]1C(=O)C(C(N)=O)=C(O)[C@@]2(O)C(=O)C3=C(O)c4c(O)cccc4[C@@](C)(O)[C@H]3C[C@@H]12
inactive: [2] 0.111 | [3] -0.0332 | [4] 0.155
active: [1] -0.127

CN(C)[C@@H]1C(=O)C(C(N)=O)=C(O)[C@@]2(O)C(=O)C3=C(O)c4c(O)cccc4[C@@](C)(O)[C@H]3[C@H](O)[C@@H]12
inactive: 0.103 µM, library screen: screen3, EWS-FLI1 expression: high (no doxycycline) 0.0702 | 0.103 µM, library screen: screen3, EWS-FLI1 expression: low (doxycycline-induced shRNA knockdown) 0.0143 | [1] 0.0991 | [2] 0.163 | 0.308 µM, library screen: screen3, EWS-FLI1 expression: high (no doxycycline) 0.0382 | 0.308 µM, library screen: screen3, EWS-FLI1 expression: low (doxycycline-induced shRNA knockdown) 0.159 | 0.926 µM, library screen: screen3, EWS-FLI1 expression: high (no doxycycline) 0.119 | 0.926 µM, library screen: screen3, EWS-FLI1 expression: low (doxycycline-induced shRNA knockdown) 0.101 | [3] 0.158 | [4] 0.172 | 2.8 µM, library screen: screen3, EWS-FLI1 expression: high (no doxycycline) 0.158 | 2.8 µM, library screen: screen3, EWS-FLI1 expression: low (doxycycline-induced shRNA knockdown) 0.126 | 8.3 µM, library screen: screen3, EWS-FLI1 expression: high (no doxycycline) 0.103 | 8.3 µM, library screen: screen3, EWS-FLI1 expression: low (doxycycline-induced shRNA knockdown) 0.0656 | 25 µM, library screen: screen3, EWS-FLI1 expression: high (no doxycycline) 0.0616 | 25 µM, library screen: screen3, EWS-FLI1 expression: low (doxycycline-induced shRNA knockdown) 0.0848

CN1Cc2c(ccc3c2OCO3)[C@@H]2[C@H]1c1cc3c(cc1C[C@@H]2O)OCO3
inactive: [1] 0.0821 | [2] 0.0876 | [3] -0.0483 | [4] 0.0764

Ic1ccccc1CN[C@H]1C2CCN(CC2)[C@H]1C(c1ccccc1)c1ccccc1
inactive: [5] 0.128 | [6] 0.206 | [7] 0.245 | [8] 0.191

CC1(C)C(=O)C=C[C@]2(C)C1=C(O)C(=O)[C@@]1(C)[C@H]2CC[C@]2(C)[C@@H](c3ccoc3)C[C@@H]3O[C@]312
inactive: [1] 0.0131 | [2] 0.0981 | [3] -0.0522 | [4] 0.0901

CCCC(C)C1(CC)C(=O)NC(=S)NC1=O (stereo not drawn)
inactive: [1] 0.047 | [2] -0.0503 | [3] 0.164 | [4] 0.136

CNC(=O)Oc1cccc2c1OC(C)(C)O2
inactive: [1] 0.147 | [2] 0.159 | [3] 0.155 | [4] 0.0893

CCCCCC[C@H]1C(=O)O[C@H](C)[C@H](NC(=O)c2cccc(NC=O)c2O)C(=O)O[C@@H](C)[C@@H]1OC(=O)CC(C)C
active: [1] -0.888 | [2] -0.636 | [3] -1.71 | [4] -0.774

Cc1ccc2cc3c(ccc4ccccc43)c3c2c1CC3
inactive: [1] 0.0577 | [2] -0.00243 | [3] 0.111 | [4] 0.12

CC(C)Oc1cccnc1N(C)C1CCN(Cc2ccc(I)cc2)CC1
inactive: [5] 0.0944 | [6] 0.0215 | [7] 0.21 | [8] 0.0697

CC(C)N(C(=O)CCl)c1ccccc1
inactive: [1] 0.0295 | [2] 0.0848 | [3] 0.154 | [4] 0.0575

O=C(O)CNCP(=O)(O)O
inactive: [1] 0.0875 | [2] 0.0822 | [3] 0.124 | [4] 0.106

NCC(O)c1cc(O)c(O)cc1F (stereo not drawn)
inactive: [5] 0.233 | [6] 0.183 | [7] 0.0966 | [8] 0.0732

CC(=O)Oc1ccc(Cl)c2cccnc12
inactive: [1] 0.106 | [2] 0.136 | [3] 0.0698 | [4] 0.0992

CNc1ccccc1C(=O)O
inactive: [1] 0.0696 | [2] 0.0258 | [3] 0.131 | [4] 0.00755

C[CH2][Hg][S]c1ccccc1C(=O)O
inactive: [2] -0.123
active: [1] -0.15 | [3] -3.6 | [4] -2.98
